Experimental data: PubChem BioAssay AID1347072 (National Center for Advancing Translational Sciences (NCATS), 2019)
Out of some 44,000 compounds screened, fewer than 10 were called active. Not shown: some 2% with an inconclusive outcome. Calls come from the whole dose curve; as a rule, active = well fitted curve in the direction sought with a large enough effect; inconclusive = small, poorly fitted or top-dose-only effect, or another doubt; inactive = no such curve, though single readings can be large or run the other way. Not all results are given here.

The molecules below were run against Galactokinase (Homo sapiens) (UniProt P51570) (assay: qHTS Assay for Inhibitors of Human Galactokinase (GALK): NCGC Sytravon Library Screen). Settings: recombinant GALK, Kinase-Glo ATP luminescence, 1 h; series mostly up to 57.5 µM; activity, negative = inhibition: at the top concentration.
Galactokinase (Homo sapiens), sequence (P51570 whole entry, looked up): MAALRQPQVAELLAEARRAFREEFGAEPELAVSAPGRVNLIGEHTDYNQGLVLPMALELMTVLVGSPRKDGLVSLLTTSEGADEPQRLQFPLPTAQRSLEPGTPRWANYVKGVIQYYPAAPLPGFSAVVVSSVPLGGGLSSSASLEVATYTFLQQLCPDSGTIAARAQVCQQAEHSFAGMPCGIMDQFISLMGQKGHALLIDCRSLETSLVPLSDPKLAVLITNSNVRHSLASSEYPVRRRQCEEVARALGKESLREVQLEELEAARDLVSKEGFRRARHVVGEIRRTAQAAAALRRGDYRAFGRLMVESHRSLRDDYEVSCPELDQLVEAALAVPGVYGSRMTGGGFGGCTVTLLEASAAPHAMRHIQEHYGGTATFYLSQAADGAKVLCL
Source text: Inherited deficiency of galactose-1-phosphate uridyltransferase (GALT) can result in a potentially lethal disorder called Classic Galactosemia (OMIM 230400). Several lines of evidence indicate that an elevated level of galactose-1-phosphate (gal-1-p), the product of galactokinase (GALK), is a major, if not sole, pathogenic mechanism in patients with classic galactosemia. Therefore, finding inhibitors of GALK is a potential novel therapy for this inherent metabolic disease and is the long term goal of this project. This screen is run against the NCGC Sytravon compound library collection. GALK (provided by Kent Lai) was assayed using ATP and D-(+)-Galactose (Sigma-Aldrich cat# G0750) as substrates. Promega Kinase-Glo Plus technology was used to detect kinase activity. Reactions with and without GALK were used as negative and positive controls together with Protein Tyrosine Phosphatase CD45 inhibitor (EMD Bioscience cat# 540215) which is shown to inhibit GALK activity. Decrease in activity corresponds to inhibition of the enzyme is the desired outcome for this assay. NIH Molecular Libraries Probe Production Network [MLPCN] NIH Chemical Genomics Center [NCGC] Grant: R03 MH085689-01 PI Name: Kent Lai Ph.D., University of Utah
NCGC Assay Protocol Summary: Three uL/well of ATP-buffer solution (35 uM ATP, 20mM HEPES pH8.0, 5 mM MgCl2, 60 mM NaCl, 1 mM DTT, 0.01% BSA final concentration) was dispensed into 1536-well, assay plates (Greiner, solid white medium-binding plates) with Aurora Discovery BioRAPTR Flying Reagent Dispenser (FRD; Beckton-Dickenson). Compound solution (23 nL) was transferred to the assay plate using the Kalypsys 1536-pin tool. One uL/well GALK-galactose solution (5 nM GALK, 100 uM galactose, 20 mM HEPES pH8.0, 5 mM MgCl2, 60 mM NaCl, 1 mM DTT, 0.01% BSA final concentration) was then added using the FRD yielding a total kinase reaction volume of 4 uL/ well. After 1 hour of room temperature incubation, 4 uL Kinase-Glo Plus reagent was added for a final assay volume of 8 uL/ well. Luminescence was detected with the ViewLux plate reader (Perkin Elmer, Waltham, MA) after 10 min incubation using a 1 sec exposure time and 2x binning.
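Note: plate controls were full GALK reaction for no effect and reaction lacking GALK for full effect.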

activity, negative = inhibition, inactive:
CCOc1ccc(CNC(=O)C2CCN(c3nnc(-n4cccc4CNc4ccc(C)cc4)s3)CC2)cc1OC 5.96%, CCN1C(=O)c2ccccc2Sc2ccc(NC(=O)Cc3ccc(OC)cc3)cc21 -0.32%, Cc1ccc(C)c(S(=O)(=O)c2nnn3c2nc(N2CCOCC2)c2sccc23)c1 4.67%, Cc1ccc(NC(=O)C2CCN(S(=O)(=O)c3cc(-c4noc(C)n4)ccc3C)CC2)c(C)c1 -1.9%, CCCC(=O)Nc1ccc2oc(-c3ccc(O)c(Br)c3)nc2c1 -1.85%, O=S(=O)(c1ccc(C2CCCCC2)cc1)N1CCN(c2ccc(Cl)c(Cl)c2)CC1 6.36%, COc1ccc(-c2nn(CC(=O)NC3CCCC3)c3c2cnc2ccc(F)cc23)cc1 2.49%, Cc1ccc2oc(=O)c3cnn(CC(=O)NCc4ccccc4Cl)c3c2c1 -10.1%, Cc1ccc(CN(C(=O)COc2ccc(Cl)cc2C)C2CCS(=O)(=O)C2)o1 (centres undefined) -0.903%, CCN(CCCNC(=O)c1cc(Nc2ccc(OC)cc2)nc2ccccc12)c1cccc(C)c1 -1.53%, Cc1c(C)n(Cc2ccc(Cl)cc2)c2ccc(C(=O)N3CCN(c4ccccc4F)CC3)cc12 0.706%, Cc1ccc(OCCSc2nc3ccc(NC(=O)COc4ccc(C)cc4)cc3s2)cc1 0.194%, CCSc1nnc(NC(=O)c2cc(=O)c3cc(C)c(C)cc3o2)s1 -0.836%, O=C(CS(=O)(=O)c1cccc2nsnc12)N1CCN(c2cccc(Cl)c2)CC1 -5.52%, Cc1nc2ccn(Cc3cccnc3)c(=O)c2cc1C(=O)N1CCN(c2ccccc2F)CC1 -1.96%, O=C(CSc1nc2nccnc2c(=O)n1CCc1c[nH]c2ccccc12)Nc1ccccc1F 3.23%, CCn1cc(C(=O)OCC(=O)Nc2cc(C)cc(C)c2)c(=O)c2ccc(C)nc21 -3.36%, CCN1CCN(Cc2c(O)ccc3oc(C)c(C(=O)Nc4ccc(C)cc4C)c23)CC1 4.89%, CC1CCCN(c2csc3ccc(F)cc3c2=O)C1 (centres undefined) -1.87%, Cc1ccccc1CNC(=O)c1cccc(NC(=O)c2nsc3ccccc23)c1 2.23%, CN(Cc1ccco1)S(=O)(=O)c1nnc(NC(=O)c2ccccc2)s1 0.829%, Cc1ccc(F)cc1S(=O)(=O)N1CCC(c2nc3ccccc3s2)CC1 -6.17%, CCn1c2ccccc2c2cc(CN3CCN(Cc4cccc(Cl)c4)CC3)ccc21 -18.5%, CN(Cc1ccccc1)S(=O)(=O)c1ccc(F)c(C(=O)Nc2cccc(Cl)c2Cl)c1 -0.737%, O=C(Nc1cccc2cccnc12)c1cccc2c(Br)cccc12 0.56%, CCOc1ccc(NC(=O)c2cc3c(=O)n(Cc4cccs4)ccc3nc2C)cc1 -0.316%, CCOc1ccccc1NC(=O)CN1CCCN(Cc2cccc(Cl)c2)S1(=O)=O 0.419%, CCOCCCNC(=O)c1c(NC(=O)Cc2coc3ccc(C)cc23)sc2c1CCC2 0.78%, CCc1nn(CCCC(=O)NCc2ccc(C)cc2)c(=O)c2cc3occc3n12 -3.24%, CCOc1ccc(N(Cc2ccccc2)C(=O)c2nc(S(C)(=O)=O)ncc2Cl)cc1 9.16%, CCCN(CCC)C(=O)Cn1c(=O)n(-c2ccc(Cl)cc2)c(=O)c2c3c(sc21)CCCCC3 5.05%, Cc1ccc(Cl)cc1NC(=O)CSc1nccn1C -7.44%, CCN(CC)S(=O)(=O)c1ccc2c(c1)c(=O)c(C(=O)N1CCN(c3cccc(Cl)c3)CC1)cn2C 9.01%, COc1ccc(CCNC(=O)CCCCn2c(=O)c3ccccc3n(Cc3ccccc3)c2=O)cc1OC -5.81%, O=C(NCCc1ccc(Cl)cc1)c1ccc2nc(CCc3ccccc3)oc2c1 -1.58%, Cc1oc2ncn(CC(C)C)c(=O)c2c1C(=O)N1CCN(c2ccccc2F)CC1 1.39%, CCCNC(=O)c1ccc(Cn2c(SCC(N)=O)nc3ccccc3c2=O)cc1 0.439%, CCOC(=O)c1cc(NC(=O)c2ccc(F)cc2)c(=O)n2c1oc1ccccc12 0.179%, COc1ccc(-n2c(=O)c3c(c4cc(OC)ccc4n3C)n(Cc3cccc(C)c3)c2=O)cc1 0.514%, Cc1cccc(N2CCN(c3c(CN4CCCC4)c(=O)oc4ccccc34)CC2)c1C 1.96%, O=C(Nc1nnc(S(=O)(=O)N2CCCc3ccccc32)s1)c1cccc(F)c1 2.61%, CC(C)c1ccc(NC(=O)CN(C)S(=O)(=O)c2ccc3c(c2)c(=O)n(C)c(=O)n3C)cc1 10.7%, Cc1ccccc1CN1CCC(CNC(=O)c2c(C)oc3ncnc(N4CCCCC4)c23)CC1 0.952%, CCOc1ccc(CNC(=O)C2CCCN(S(=O)(=O)N(CC)c3ccc(OCC)cc3)C2)cc1 (centres undefined) 1.86%, COC(=O)c1ccccc1NC(=O)C(Cc1ccccc1)N1Cc2ccccc2C1=O (centres undefined) -3.55%, O=C(NCCc1csc(-c2ccc(C(F)(F)F)cc2)n1)C(=O)Nc1ccc(F)c(Cl)c1 1.81%, Cc1oc2ccc(O)c(CN3CCC(C)CC3)c2c1C(=O)Nc1ccccc1 2.63%, O=C(CC(c1cccs1)N1Cc2ccccc2C1=O)Nc1ccc(F)c(F)c1 (centres undefined) -2.34%, COc1ccccc1NC(=O)Cn1cnc2ccc(S(=O)(=O)N3CCC(C)CC3)cc2c1=O -0.99%, CCc1cccc(-n2nnc(-c3nsc(NC(=O)c4ccc(C)cc4)n3)c2C)c1 4.26%, Cc1cccc(-n2ccnc2SCC(=O)Nc2cc(C(F)(F)F)ccc2Cl)c1 -0.723%, COc1ccc(-c2nc3scc(CCNS(=O)(=O)c4cc(F)ccc4OC)n3n2)cc1OC -4.76%, C=Cc1ccc(Cn2c(C(=O)O)c(CNC3CCCC3)c3ccc(C)cc32)cc1 2.49%, CCS(=O)(=O)N1CCC(n2c(C)nc3cccnc32)CC1 -3.09%, Cc1ccc(C(=O)CSc2nc(-c3ccccc3)nc3c2CCCC3)c(C)c1 0.195%, Cc1ccc(C(=O)NCCSc2c(C)[nH]c3ccccc23)cc1C 5.45%, COc1ccc(CCNC(=O)c2c3c(nc4ccccc24)C(=O)N(C2CCCCC2)C3)cc1OC -0.522%, Cc1ccc(CNC(=O)c2ccc(CS(=O)Cc3cccc(Cl)c3)o2)cc1 (centres undefined) 4.65%, CC1Cc2cc(S(=O)(=O)CCC(=O)Nc3ccc(F)c(Cl)c3)ccc2N1C(=O)C1CC1 (centres undefined) 0.973%, CCCN1CCN(CCCNC(=O)c2cnn(-c3ccc(C)cc3)c2-n2cccc2)CC1 -0.365%, Cn1c(=O)c2c(SCC(=O)NCC3CCCO3)nc(-c3ccccc3F)nc2n(C)c1=O (centres undefined) -0.321%, COC(=O)c1cnc(N2CCN(c3ccccc3OC)CC2)c2ccccc12 0.685%, CN1c2ccc(Cl)cc2-c2nc(SCC(=O)Nc3cc(F)ccc3F)ncc2S1(=O)=O -2.3%, COc1ccc(Nc2cc(C(=O)NCCCN(C)c3ccccc3)c3ccccc3n2)c(OC)c1 3.84%, COc1cccc(CNC(=O)C(=O)NCC(c2cccs2)S(=O)(=O)c2ccccc2)c1 (centres undefined) 3.24%, Cc1cccc(-n2ncc(C(=O)N3CCN(c4ccc(Cl)cc4)CC3)c2C2CCN(C(=O)OC(C)(C)C)CC2)c1 4.36%, COc1ccc(NC(=O)CCNS(=O)(=O)c2ccc3c(c2)CCCC(=O)N3)cc1Cl -1.34%, Cc1cccc(N(C)C(=O)c2cc(S(=O)(=O)N3CCCCC3)c[nH]2)c1 0.584%, CCOC(=O)c1c(SCC(=O)Nc2cccc(C)c2C)nc(=O)[nH]c1C -0.958%, CCc1ccc(NC(=O)C2CCCN2S(=O)(=O)c2ccc3nc(-c4ccccc4)[nH]c3c2)cc1 (centres undefined) 3.02%, COC(=O)c1scc(-c2ccccc2)c1S(=O)(=O)Nc1ccccc1 -4.52%, CC1CCN(S(=O)(=O)c2ccc3c(c2)N(CC(=O)NCc2ccccc2Cl)C(=O)CO3)CC1 5.21%, COc1ccc(N2CCN(C3=NS(=O)(=O)C(c4cccc(Br)c4)=C3C)CC2)cc1 -8.33%, CCOc1ccc(CNC(=O)CCc2c(C)nn(-c3ccc(N4CCCCC4)nn3)c2C)cc1 1.04%, COc1ccc(OC)c(-c2nc(C(N)=O)c3c(n2)n(-c2ccc4c(c2)OCO4)c(=O)n3C)c1 -0.207%, O=C(NCc1ccc(F)cc1)c1ccc2nc(N3CCCCC3)sc2c1 1.1%, COc1cc(OC)c(C2C=C(C(=O)O)Nc3ncnn32)cc1OC (centres undefined) 1.86%, CCOc1cc(/C=C(\C#N)C(=O)Nc2ccccc2C)ccc1OCc1cc(=O)n2nc(CC)sc2n1 5.9%, O=C(Nc1ccc2nc(SCCOc3ccccc3Cl)sc2c1)c1ccco1 -12.7%, Cc1ccc(-c2nnc(SCC(=O)NCc3ccccc3)nc2-c2ccc(C)cc2)cc1 -0.152%, COc1cc(NC(=O)Cn2c(=O)n(Cc3ccco3)c(=O)c3oc4ccccc4c32)cc(OC)c1 4.91%, Cc1ccccc1CN1CCC(CNC(=O)c2cc3ccc4cccnc4c3[nH]2)CC1 1.34%, Cc1cc(C)c2oc(C(=O)Nc3ccc(S(=O)(=O)N(C)c4ccccc4)cc3)cc(=O)c2c1 8.51%, Cc1ccc(-c2nc(CS(=O)(=O)CC(=O)NCc3ccccc3Cl)c(C)o2)cc1 8.44%, CC(=O)c1ccc(NC(c2ccc(F)cc2)c2nnc(-c3ccccc3)o2)cc1 (centres undefined) 3.14%, CCOc1ccc(CNC(=O)CCC(=O)N2CCSc3ccccc32)cc1 0.849%, COCCNC(=O)c1ccc2c(c1)N(Cc1cccc(Cl)c1)C(=O)c1ccccc1S2(=O)=O 3.54%, COc1cc(NS(=O)(=O)c2ccc3c(c2)OCC(C(=O)N2CCCC2)O3)cc(OC)c1 (centres undefined) 4.24%, CCN(CC)C(=O)CSc1nc2cc3c(cc2c(=O)n1CCCC(=O)NCc1ccc2c(c1)OCO2)OCO3 -0.0389%, Cc1oc2c(c1C(=O)Nc1ccc(F)c(F)c1)C1=NCCN1C=N2 3.77%, O=C(NCC(c1cccnc1)N1CCc2ccccc21)c1cccc(C(F)(F)F)c1 (centres undefined) 0.389%, O=C(CN1c2ccccc2S(=O)(=O)c2ccccc21)Nc1cccc(C(F)(F)F)c1 -0.526%, COc1ccc(NC(=O)CSC2=Nc3ccccc3C3=NC(CC(=O)NCc4ccccc4OC)C(=O)N23)cc1Cl (centres undefined) -6%, CCN(CC)CCNC(=O)c1cc2c(=O)oc3ccc(C)cc3c2s1 9.39%, CCOC(=O)c1cc(-c2ccccc2)n(CCC(=O)Nc2ccccc2CC)c1C 2.18%, COC(=O)c1sc2ncccc2c1-n1c(C)ccc1C 4.85%, Cc1ccc2nc(/C(C#N)=C/c3ccccc3F)[nH]c2c1 -0.875%, COCCCNC(=O)C1CCC(CNS(=O)(=O)c2ccc(OC)cc2)CC1 (centres undefined) 2.75%, CCOC(=O)c1c(C)oc2nc(C)nc(N3CCN(c4ccc(OC)cc4)CC3)c12 -1.37%, NS(=O)(=O)c1ccc(CCNC(=O)CCCCCn2c(=O)[nH]c3ccccc3c2=O)cc1 0.328%, COc1ccc(S(=O)(=O)Nc2cc3c(C(=O)OC(C)C)c(C)oc3c3ccccc23)cc1 -0.0371%, COc1ccc(C(=O)CSc2c(C(C)C)cnc3c2c(=O)n(C)c(=O)n3C)cc1 1.18%, NS(=O)(=O)c1ccc2nc(NC(=O)COc3ccccc3)sc2c1 -0.423%, Cc1ccccc1C(=O)N(Cc1ccc(N(C)C)cc1)CC1CCCO1 (centres undefined) 0.0459%
